Among the data in PubChem BioAssay (EPA / NIEHS) are outcome and AC50 values, retold here.

Molecules are shown by their SMILES. Records with an inconclusive call do not appear. The source made the active and inactive calls. How the source made its calls, unless noted: active means hit-call score of the fitted dose curve at least 0.9, where 1 is the maximum; inconclusive means response in the unintended direction; inactive means score below 0.9.

A short description of experiment [1]: ATG_TGFb_CIS: Attagene CIS-FACTORIAL HepG2 Assay for human Transforming Growth Factor (TGF) (AID 2282967; active means hit-call score of the fitted dose curve at least 0.9, where 1 is the maximum; inactive means score below 0.9). The conditions noted are these: HepG2 Attagene CIS TGFb reporter, mRNA transcription; actives raise or lower the signal. In outline:
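HepG2 cells transiently transfected with cis-promoter-driven multiplexed reporter units; 24 h compound exposure. Reporter mRNA measured by RT-PCR, 6-FAM labeling, HpaI digestion and capillary electrophoresis; bidirectional fit versus DMSO baseline.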

The nature of experiment [2]: ATG_VDRE_CIS: Attagene CIS-FACTORIAL HepG2 Assay for human Vitamin D Receptor Element (VDRE) (AID 2282968; active means hit-call score of the fitted dose curve at least 0.9, where 1 is the maximum; inactive means score below 0.9). The settings on record: HepG2 VDRE cis-reporter transcription, actives raise or lower the signal. In outline: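 In transiently transfected HepG2 liver cells, gain or loss of reporter mRNA after 24 h exposure is scored relative to DMSO, using fluorescence detection by capillary electrophoresis of RT-PCR products.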

Experiment [3] deals with Nuclear receptor subfamily 1 group I member 3 (Homo sapiens) (UniProt Q14994). Briefly: ATG_CAR_TRANS: Attagene TRANS-FACTORIAL HepG2 Assay for human Constitutive Androstane Receptor (CAR) (AID 2282969).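 Further: activators raise reporter mRNA above DMSO so AC50 marks induction.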 The conditions noted are these: HepG2 Attagene TRANS-FACTORIAL CAR reporter. In outline: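 Readout is reporter mRNA induction, quantified by fluorescent primer extension and capillary electrophoresis after RT-PCR. Cells were HepG2 transiently carrying chimeric NR-Gal4 constructs with GAL4-UAS reporters, treated for 24 h; activity scored upward from DMSO.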

In experiment [4] the target is Estrogen receptor (Homo sapiens) (UniProt P03372). In words: ATG_ERa_TRANS: Attagene TRANS-FACTORIAL HepG2 Assay for human Estrogen Receptor alpha (ERa) (AID 2282970). The conditions noted are these: HepG2 Attagene TRANS ERa GAL4 reporter, mRNA. In outline: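 After 24 h of compound treatment, RNA from HepG2 cells bearing transfected GAL4-UAS reporter constructs is converted to cDNA, amplified and fluorescently labelled. Capillary electrophoresis resolves the ERa-linked reporter; DMSO serves as negative control.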

Experiment [5] deals with X-box-binding protein 1 (Homo sapiens) (UniProt P17861). In words: ATG_Xbp1_CIS: Attagene CIS-FACTORIAL HepG2 Assay for human X-box Binding Protein 1 (XBP1) (AID 2282972; active means hit-call score of the fitted dose curve at least 0.9, where 1 is the maximum; inactive means score below 0.9). The conditions noted are these: HepG2 XBP1 cis-element reporter, Attagene multiplex; actives raise or lower the signal. In outline:
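HepG2 cells transiently transfected with multiple cis-element reporter units report endogenous TF activity; 24 h exposure, then reporter mRNA measured by RT-PCR, 6-FAM labelling, HpaI digestion and capillary electrophoresis. Bidirectional fitting versus DMSO.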

A short description of experiment [6]: ATG_M_19_TRANS: Attagene TRANS-FACTORIAL HepG2 Assay for M19 Transcription Factor (Internal Marker) (AID 2282974). The settings on record: HepG2 Attagene TRANS-FACTORIAL M19 internal marker reporter. A digest of the protocol:
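24 h chemical exposure of transiently transfected HepG2 (MRTU library). RNA → oligo(dT) RT → PCR → 6-FAM labelling → HpaI cut → CE fluorescence. Positive-direction fit vs DMSO baseline; background internal-marker readout.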

A short description of experiment [7]: ATG_GAL4_TRANS: Attagene TRANS-FACTORIAL HepG2 Assay for GAL4 (Internal Marker) (AID 2282976). The settings on record: HepG2 Attagene TRANS GAL4 internal marker reporter. A digest of the protocol: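 RT-PCR/capillary electrophoresis readout of reporter mRNA. HepG2, transient MRTU transfection (GAL4-UAS reporters), 24 h compound exposure. Background-control endpoint, positive direction vs DMSO baseline.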

Experiment [8] has as its target Oxysterols receptor LXR-alpha (Homo sapiens) (UniProt Q13133). In words: ATG_LXRa_TRANS: Attagene TRANS-FACTORIAL HepG2 Assay for human Liver X Receptor alpha (LXRa) (AID 2282980). The conditions noted are these: HepG2 Attagene TRANS reporter, LXRa transactivation. In outline: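 Read-out: reporter transcript levels by RT-PCR plus capillary electrophoresis, fluorescence intensity. Transiently transfected HepG2, exogenous NR-GAL4 chimera, GAL4-UAS reporters; 24 h compound exposure. Activity = increase over DMSO negative control.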

Experiment [9] deals with Oxysterols receptor LXR-beta (Homo sapiens) (UniProt P55055). Briefly: ATG_LXRb_TRANS: Attagene TRANS-FACTORIAL HepG2 Assay for human Liver X Receptor beta (LXRb) (AID 2282981). The settings on record: HepG2 Attagene TRANS GAL4-LXRb reporter, mRNA. In outline:
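Cells: HepG2, transiently transfected with GAL4-UAS reporter units plus LXRb-Gal4 fusion. Treatment: 24 h. Detection: reporter mRNA by RT-PCR, 6-FAM labelling, HpaI digestion, capillary electrophoresis.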

Experiment [10] is described as follows: ATG_M_32_TRANS: Attagene TRANS-FACTORIAL HepG2 Assay for M32 Transcription Factor (Internal Marker) (AID 2282984).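 Further: transcript level of a background control reporter unit measured by RT-PCR and capillary electrophoresis.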 The conditions noted are these: HepG2 Attagene TRANS M32 internal marker reporter. In outline:
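Using transiently transfected HepG2 cells exposed to test chemicals for 24 h, reporter transcripts are converted to labelled cDNA fragments and quantified by capillary electrophoresis. DMSO defines the activity baseline.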

Experiment [11] addresses Nuclear receptor subfamily 4 group A member 2 (Homo sapiens) (UniProt P43354). In words: ATG_NURR1_TRANS: Attagene TRANS-FACTORIAL HepG2 Assay for human Nuclear Receptor Related Protein 1 (NURR1) (AID 2282985). The conditions noted are these: HepG2 Attagene TRANS reporter, mRNA readout. In outline: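 Cells: HepG2, transiently transfected. Exposure: 24 h. Detection: fluorescence of labelled RT-PCR products separated by capillary electrophoresis; upward fit versus DMSO.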

Experiment [12] addresses Transcriptional activator Myb (Homo sapiens) (UniProt P10242). In words: ATG_Myb_CIS: Attagene CIS-FACTORIAL HepG2 Assay for human Myeloblastosis (Myb) Proto-Oncogene Transcription Factor (AID 2282986; active means hit-call score of the fitted dose curve at least 0.9, where 1 is the maximum; inactive means score below 0.9). The conditions noted are these: HepG2 Attagene CIS-FACTORIAL Myb reporter transcription; actives raise or lower the signal. In outline:
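HepG2, transient MRTU transfection (cis-element promoters, endogenous TF activity), 24 h compound exposure. Readout: reporter mRNA via RT-PCR, 6-FAM labeling, HpaI digest, capillary electrophoresis. Gain/loss fit vs DMSO.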

The target in experiment [13] is Nuclear respiratory factor 1 (Homo sapiens) (UniProt Q16656). Briefly: ATG_NRF1_CIS: Attagene CIS-FACTORIAL HepG2 Assay for human Nuclear Respiratory Factor 1 (NRF1) Orphan Gene (AID 2282987; active means hit-call score of the fitted dose curve at least 0.9, where 1 is the maximum; inactive means score below 0.9). The conditions noted are these: HepG2 NRF1 cis-element reporter, Attagene multiplex; actives raise or lower the signal. In outline:
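Endogenous NRF1-driven reporter transcription measured in transiently transfected human HepG2 liver cells. Readout: reporter mRNA by RT-PCR and capillary electrophoresis with fluorescence detection, 24 h post-dosing. Gain or loss of signal fitted relative to DMSO baseline.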

Experiment [14] has as its target Androgen receptor (Homo sapiens) (UniProt P10275). In words: ATG_AR_TRANS: Attagene TRANS-FACTORIAL HepG2 Assay for human Androgen Receptor (AR) (AID 2282973). The settings on record: HepG2 Attagene TRANS-FACTORIAL AR reporter transcription. In outline: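 Readout is reporter transcript abundance, quantified by fluorescent RT-PCR products separated on capillary electrophoresis. Human HepG2 liver cells carried transiently transfected NR-Gal4 chimera plus GAL4-UAS reporter constructs and were dosed for 24 h; activity scored upward versus DMSO.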

Experiment [15] addresses Bile acid receptor (Homo sapiens) (UniProt Q96RI1). In words: ATG_FXR_TRANS: Attagene TRANS-FACTORIAL HepG2 Assay for Farnesoid X Receptor (FXR) (AID 2282979).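 Further: hits raise reporter mRNA above DMSO so AC50 marks FXR activation.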 The conditions noted are these: HepG2 Attagene TRANS FXR-GAL4 reporter transcription. A digest of the protocol:
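Read-out: fluorescent reporter transcripts quantified by capillary electrophoresis after RT-PCR of total RNA. Source cells were HepG2 transiently carrying chimeric NR-GAL4 plus GAL4-UAS reporter units, dosed 24 h. Activity fitted upward relative to DMSO baseline.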

Experiment [16] has as its target Glucocorticoid receptor (Homo sapiens) (UniProt P04150). Briefly: ATG_GR_TRANS: Attagene TRANS-FACTORIAL HepG2 Assay for human Glucocorticoid Receptor (GR) (AID 2282978).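 Further: activators score as hits since higher reporter transcript over DMSO is fitted.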 The settings on record: HepG2 Attagene TRANS GR reporter, mRNA transcription. A digest of the protocol: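 Transient MRTU transfection of HepG2 (GAL4-UAS reporters, exogenous NR-GAL4 chimeras), 24 h dosing. Readout: reporter transcript via RT-PCR + capillary electrophoresis fluorescence. Positive direction vs DMSO baseline.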

A short description of experiment [17]: ATG_M_06_TRANS: Attagene TRANS-FACTORIAL HepG2 Assay for M06 Transcription Factor (Internal Marker) (AID 2282983). The conditions noted are these: HepG2 Attagene TRANS M06 internal marker reporter. A digest of the protocol:
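After a 24 h chemical treatment of transfected HepG2, RNA underwent DNase I treatment, reverse transcription and reporter-specific PCR; labelled, HpaI-digested products were sized by capillary electrophoresis. Signal increase relative to DMSO defined activity.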

In experiment [18] the target is Hepatocyte nuclear factor 4-alpha (Homo sapiens) (UniProt P41235). Briefly: ATG_HNF4a_TRANS: Attagene TRANS-FACTORIAL HepG2 Assay for human Hepatocyte Nuclear Factor 4 alpha (HNF4a) (AID 2282982). The settings on record: HepG2 HNF4a transactivation reporter, mRNA readout. In outline:
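Transfected HepG2 reporter cells are dosed for 24 h; reporter RNA is reverse-transcribed, amplified, fluorescently labelled and HpaI-digested before CE sizing. Positive-direction fit against DMSO.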

Experiment [19] addresses Estrogen-related receptor gamma (Homo sapiens) (UniProt P62508). Briefly: ATG_ERRg_TRANS: Attagene TRANS-FACTORIAL HepG2 Assay for human Estrogen-Related Receptor gamma (ERRg) (AID 2282977).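 Further: hits increase reporter signal over DMSO so potencies reflect activators.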 The conditions noted are these: HepG2 Attagene TRANS reporter, ERRg transactivation. In outline:
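HepG2 cells transiently transfected with multiplexed GAL4-UAS reporter units and chimeric NR-Gal4 constructs were exposed to test chemicals for 24 h. Reporter mRNA was measured by RT-PCR, 6-FAM primer extension, HpaI digestion and capillary electrophoresis; gain-of-signal versus DMSO.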

Transcriptional activator Myb (Homo sapiens), sequence (P10242 whole entry, looked up): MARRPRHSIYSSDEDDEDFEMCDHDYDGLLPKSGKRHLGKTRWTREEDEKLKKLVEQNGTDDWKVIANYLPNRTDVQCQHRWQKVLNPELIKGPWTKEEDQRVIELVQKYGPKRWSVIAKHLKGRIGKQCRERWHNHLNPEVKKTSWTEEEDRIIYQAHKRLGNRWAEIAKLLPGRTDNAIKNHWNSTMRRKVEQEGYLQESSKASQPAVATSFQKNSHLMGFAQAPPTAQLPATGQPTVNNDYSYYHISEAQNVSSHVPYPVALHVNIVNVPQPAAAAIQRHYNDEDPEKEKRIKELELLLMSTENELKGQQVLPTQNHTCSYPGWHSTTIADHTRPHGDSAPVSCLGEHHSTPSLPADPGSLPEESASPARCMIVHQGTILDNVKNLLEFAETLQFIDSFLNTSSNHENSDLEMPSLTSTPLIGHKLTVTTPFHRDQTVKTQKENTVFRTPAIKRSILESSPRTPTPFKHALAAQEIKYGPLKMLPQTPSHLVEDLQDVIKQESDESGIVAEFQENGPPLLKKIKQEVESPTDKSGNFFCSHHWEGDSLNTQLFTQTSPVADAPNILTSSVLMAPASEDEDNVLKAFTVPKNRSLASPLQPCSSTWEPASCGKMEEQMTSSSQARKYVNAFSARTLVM
Nuclear receptor subfamily 4 group A member 2 (Homo sapiens), sequence (P43354 whole entry, looked up): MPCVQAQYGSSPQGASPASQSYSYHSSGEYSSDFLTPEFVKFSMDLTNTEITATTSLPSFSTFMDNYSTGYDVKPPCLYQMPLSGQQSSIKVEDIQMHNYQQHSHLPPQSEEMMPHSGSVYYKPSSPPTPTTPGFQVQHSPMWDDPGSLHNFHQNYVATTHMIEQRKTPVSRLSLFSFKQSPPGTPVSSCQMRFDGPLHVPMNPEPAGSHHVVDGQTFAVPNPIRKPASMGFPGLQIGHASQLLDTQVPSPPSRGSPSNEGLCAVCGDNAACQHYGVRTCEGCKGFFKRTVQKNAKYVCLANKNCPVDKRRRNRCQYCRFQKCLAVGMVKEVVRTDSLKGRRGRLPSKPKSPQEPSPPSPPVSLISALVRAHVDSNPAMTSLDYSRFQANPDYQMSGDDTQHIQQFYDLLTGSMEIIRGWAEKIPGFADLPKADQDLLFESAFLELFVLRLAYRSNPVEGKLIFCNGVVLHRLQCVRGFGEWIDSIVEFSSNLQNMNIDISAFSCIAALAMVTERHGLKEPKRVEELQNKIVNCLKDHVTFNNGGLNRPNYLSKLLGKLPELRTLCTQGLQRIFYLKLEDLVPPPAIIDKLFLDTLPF
Estrogen receptor (Homo sapiens), sequence (P03372 whole entry, looked up, the tested form may be a part): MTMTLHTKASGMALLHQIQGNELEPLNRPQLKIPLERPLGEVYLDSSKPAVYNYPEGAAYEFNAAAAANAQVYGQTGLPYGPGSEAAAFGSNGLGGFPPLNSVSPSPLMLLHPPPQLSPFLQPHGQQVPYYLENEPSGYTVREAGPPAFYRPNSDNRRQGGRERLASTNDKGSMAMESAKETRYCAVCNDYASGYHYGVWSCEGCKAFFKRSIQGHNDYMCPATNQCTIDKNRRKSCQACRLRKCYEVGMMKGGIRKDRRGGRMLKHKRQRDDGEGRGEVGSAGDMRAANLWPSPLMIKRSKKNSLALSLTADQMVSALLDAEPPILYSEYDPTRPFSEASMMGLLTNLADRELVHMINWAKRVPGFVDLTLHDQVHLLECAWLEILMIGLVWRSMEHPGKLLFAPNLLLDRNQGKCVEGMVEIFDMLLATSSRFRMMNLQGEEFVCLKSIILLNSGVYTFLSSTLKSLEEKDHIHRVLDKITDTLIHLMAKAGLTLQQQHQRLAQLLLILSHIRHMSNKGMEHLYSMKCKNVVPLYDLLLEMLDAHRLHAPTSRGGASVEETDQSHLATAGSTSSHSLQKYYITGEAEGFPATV
Nuclear receptor subfamily 1 group I member 3 (Homo sapiens), sequence (Q14994 whole entry, looked up, the tested form may be a part): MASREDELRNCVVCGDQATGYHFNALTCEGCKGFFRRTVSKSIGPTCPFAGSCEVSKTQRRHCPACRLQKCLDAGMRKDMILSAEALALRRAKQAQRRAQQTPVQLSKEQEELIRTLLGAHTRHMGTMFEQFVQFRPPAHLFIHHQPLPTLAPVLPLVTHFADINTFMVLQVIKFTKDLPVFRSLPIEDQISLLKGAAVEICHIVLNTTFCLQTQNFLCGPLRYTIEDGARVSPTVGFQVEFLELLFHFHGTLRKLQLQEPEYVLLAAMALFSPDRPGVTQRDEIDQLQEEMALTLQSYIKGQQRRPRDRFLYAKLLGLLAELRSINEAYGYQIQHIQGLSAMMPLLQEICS
Nuclear respiratory factor 1 (Homo sapiens), sequence (Q16656 whole entry, looked up): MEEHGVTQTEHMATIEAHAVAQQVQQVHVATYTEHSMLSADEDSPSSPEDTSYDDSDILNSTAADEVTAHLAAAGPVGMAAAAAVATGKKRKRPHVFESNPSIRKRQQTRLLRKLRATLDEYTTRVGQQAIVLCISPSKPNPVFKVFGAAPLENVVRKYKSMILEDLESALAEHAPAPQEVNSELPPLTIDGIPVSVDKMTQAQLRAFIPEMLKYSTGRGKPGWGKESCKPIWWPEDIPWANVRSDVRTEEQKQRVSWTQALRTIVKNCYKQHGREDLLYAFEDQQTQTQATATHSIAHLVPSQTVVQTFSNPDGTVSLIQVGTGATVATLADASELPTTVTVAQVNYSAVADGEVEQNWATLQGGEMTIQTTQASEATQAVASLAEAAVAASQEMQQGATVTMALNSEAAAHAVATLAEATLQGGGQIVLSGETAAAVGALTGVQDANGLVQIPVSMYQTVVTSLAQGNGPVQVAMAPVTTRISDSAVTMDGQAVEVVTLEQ
X-box-binding protein 1 (Homo sapiens), sequence (P17861 whole entry, looked up): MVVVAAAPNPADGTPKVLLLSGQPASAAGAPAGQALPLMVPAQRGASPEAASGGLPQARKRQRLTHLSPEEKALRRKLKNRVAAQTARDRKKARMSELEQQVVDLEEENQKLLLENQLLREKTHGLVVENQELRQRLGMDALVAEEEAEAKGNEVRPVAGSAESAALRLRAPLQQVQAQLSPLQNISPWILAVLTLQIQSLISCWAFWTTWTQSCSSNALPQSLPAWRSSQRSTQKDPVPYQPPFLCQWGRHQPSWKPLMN
Androgen receptor (Homo sapiens), sequence (P10275 whole entry, looked up, the tested form may be a part): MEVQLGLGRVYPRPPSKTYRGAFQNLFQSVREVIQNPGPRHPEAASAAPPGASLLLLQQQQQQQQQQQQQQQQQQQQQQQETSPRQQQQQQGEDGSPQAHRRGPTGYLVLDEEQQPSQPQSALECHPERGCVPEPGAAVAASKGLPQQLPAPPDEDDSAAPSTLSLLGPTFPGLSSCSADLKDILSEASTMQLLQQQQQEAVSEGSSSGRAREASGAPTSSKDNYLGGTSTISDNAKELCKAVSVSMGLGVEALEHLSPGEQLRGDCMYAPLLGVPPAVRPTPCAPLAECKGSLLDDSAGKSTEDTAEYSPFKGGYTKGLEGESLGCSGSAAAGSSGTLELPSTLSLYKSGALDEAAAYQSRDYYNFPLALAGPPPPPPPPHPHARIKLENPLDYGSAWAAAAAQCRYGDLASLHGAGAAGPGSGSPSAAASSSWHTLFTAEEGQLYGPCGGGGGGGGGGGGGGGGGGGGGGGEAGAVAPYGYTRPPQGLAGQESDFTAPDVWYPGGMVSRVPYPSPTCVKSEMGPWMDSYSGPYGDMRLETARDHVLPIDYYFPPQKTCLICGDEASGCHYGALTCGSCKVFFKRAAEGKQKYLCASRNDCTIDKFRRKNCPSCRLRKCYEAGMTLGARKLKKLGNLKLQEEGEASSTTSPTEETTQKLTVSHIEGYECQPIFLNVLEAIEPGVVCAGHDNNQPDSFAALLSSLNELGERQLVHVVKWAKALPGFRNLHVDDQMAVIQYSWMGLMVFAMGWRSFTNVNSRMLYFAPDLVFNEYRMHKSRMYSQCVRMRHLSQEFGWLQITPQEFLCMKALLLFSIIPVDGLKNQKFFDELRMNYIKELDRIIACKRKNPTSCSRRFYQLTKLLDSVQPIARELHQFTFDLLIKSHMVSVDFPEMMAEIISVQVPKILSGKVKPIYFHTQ
Oxysterols receptor LXR-alpha (Homo sapiens), sequence (Q13133 whole entry, looked up, the tested form may be a part): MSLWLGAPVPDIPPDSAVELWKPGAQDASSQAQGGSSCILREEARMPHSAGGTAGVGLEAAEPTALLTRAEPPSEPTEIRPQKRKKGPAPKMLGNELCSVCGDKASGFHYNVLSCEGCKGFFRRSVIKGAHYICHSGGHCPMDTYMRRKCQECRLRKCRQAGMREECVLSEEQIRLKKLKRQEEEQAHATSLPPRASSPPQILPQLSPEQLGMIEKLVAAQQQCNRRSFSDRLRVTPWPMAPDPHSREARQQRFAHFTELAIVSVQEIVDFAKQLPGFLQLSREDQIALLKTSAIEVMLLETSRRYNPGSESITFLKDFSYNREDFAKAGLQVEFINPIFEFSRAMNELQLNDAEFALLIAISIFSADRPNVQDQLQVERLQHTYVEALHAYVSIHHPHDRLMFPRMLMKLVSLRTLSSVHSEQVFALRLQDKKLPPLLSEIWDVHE
Bile acid receptor (Homo sapiens), sequence (Q96RI1 whole entry, looked up, the tested form may be a part): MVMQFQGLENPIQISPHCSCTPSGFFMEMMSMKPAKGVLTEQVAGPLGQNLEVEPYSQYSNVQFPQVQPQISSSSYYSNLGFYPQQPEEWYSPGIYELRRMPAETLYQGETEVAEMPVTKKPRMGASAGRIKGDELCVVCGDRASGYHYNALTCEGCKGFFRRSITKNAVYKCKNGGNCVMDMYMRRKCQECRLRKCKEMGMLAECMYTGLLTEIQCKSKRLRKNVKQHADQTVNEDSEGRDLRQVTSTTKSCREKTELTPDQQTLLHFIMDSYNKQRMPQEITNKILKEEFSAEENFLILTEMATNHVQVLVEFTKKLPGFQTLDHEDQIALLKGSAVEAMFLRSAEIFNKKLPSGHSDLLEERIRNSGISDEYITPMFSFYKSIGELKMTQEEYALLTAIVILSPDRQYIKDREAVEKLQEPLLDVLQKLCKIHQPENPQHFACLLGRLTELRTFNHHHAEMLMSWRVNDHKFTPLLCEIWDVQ

As for `O=C=Nc1ccc(Cl)cc1`, the call in experiment [1], in experiment [2], in [3], in [4], in experiment [5] and in experiment [6] was inactive. For the same molecule, the call in experiment [7], in experiment [8], in experiment [9], in experiment [10], in experiment [11] and in experiment [12] was inactive. In experiment [13], the molecule was called inactive.

One may read the AC50 as the concentration giving half of the maximal activity seen. For `OC(Cc1ccccc1Cl)(Cn1[nH]cnc1=S)C1(Cl)CC1` (centres undefined), the call in experiment [1], in experiment [3], in experiment [14], in [6], in experiment [15] and in experiment [8] was inactive. In addition, the result in experiment [11], in experiment [12] and in experiment [13] was inactive. The AC50 in experiment [2] is 18 µM (active); in experiment [4] it was 5.83 µM (active); in experiment [5] it was 100 µM (active).

As for `CCOP(=S)(OCC)SCS(=O)(=O)C(C)(C)C`, the call in [1], in experiment [2], in [3], in experiment [4], in [5] and in [14] was inactive. For the same molecule, the result in [7], in [16], in experiment [15], in experiment [17], in [10] and in experiment [12] was inactive. Also, the call in [13] was inactive. In addition, the AC50 in [8] was 34.1 µM (active); in experiment [9] it was 53.5 µM (active).

`CN(C1CCCCC1)C1CCCCC1`: the molecule was called inactive in experiment [1], in experiment [2], in experiment [3], in experiment [4], in experiment [5] and in [14]. The molecule was classed as inactive in experiment [6], in experiment [8], in experiment [18], in experiment [17], in [10] and in experiment [12]. In addition, the call in experiment [13] was inactive.

As to `Cc1c([N+](=O)[O-])c(C)c([N+](=O)[O-])c(C(C)(C)C)c1[N+](=O)[O-]`, the result in experiment [1], in [3], in experiment [6], in [19], in experiment [17] and in experiment [12] was inactive. For the same molecule, the molecule was classed as inactive in [13]. Further, the AC50 in [2] was 1.84 µM (active); in [4], 7.73 µM (active); in experiment [5] it was 100 µM (active); in experiment [11] it was 11.3 µM (active).
